Laboratory results reported in PubChem BioAssay (NCATS).
Results filed as inconclusive are left out. The source made the active and inactive calls. Calls follow the shape of the dose curve; as a rule, active = well fitted inhibition curve with a large enough effect; inconclusive = small, poorly fitted or top-dose-only effect; inactive = flat fitted curve, though single readings scatter.

Columns and labels:
Test in all cases: qHTS profiling for inhibitors of Plasmodium falciparum proliferation (AID 504749); also: nearly all actives have a fitted effect of over 60% in size
Settings in all cases: P. falciparum in erythrocytes, SYBR Green DNA, 72 h; series mostly up to 28.7 µM
3D7 = system: 3D7
In short: (§1)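 P. falciparum-infected erythrocytes (0.3% parasitemia, 2.5% hematocrit) incubated with compound 72 h at 37 C, 5% CO2. Parasite DNA detected by SYBR Green after lysis, overnight at room temperature; normalised to 0.29 uM artemisinin and DMSO.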

C2A = system: C2A
In short: as §1

CP191 = system: CP191
In short: as §1

CP192 = system: CP192
In short: as §1

CP194 = system: CP194
In short: as §1

CP237 = system: CP237
In short: as §1

CP250 = system: CP250
In short: as §1

CP256 = system: CP256
In short: as §1

CP268 = system: CP268
In short: as §1

CP305 = system: CP305
In short: as §1

Dd2 = system: Dd2
In short: as §1

HB3 = system: HB3
In short: as §1

JCK = system: JCK
In short: as §1

P94_40 = system: P94_40
In short: as §1

PC15 = system: PC15
In short: as §1

SC27B = system: SC27B
In short: as §1

TAB113 = system: TAB113
In short: as §1

TAB165 = system: TAB165
In short: as §1

CP315 = system: CP315
In short: as §1

PC49 = system: PC49
In short: as §1

Measured: Potency
Potency is read from the fitted curve at half-maximal effect.

CC[C@H](C)[C@H]1O[C@]2(CC[C@@H]1C)C[C@@H]1C[C@@H](C/C=C(\C)[C@H](O[C@@H]3C[C@H](OC)[C@H](O[C@@H]4C[C@H](OC)[C@@H](O)[C@H](C)O4)[C@H](C)O3)[C@@H](C)/C=C/C=C3\CO[C@@H]4[C@H](O)C(C)=C[C@@H](C(=O)O1)[C@]34O)O2
active: 3D7 1.41 µM | C2A 1.41 µM | CP191 0.794 µM | CP192 1.69 µM | CP194 1.35 µM | CP237 2.24 µM | CP250 0.891 µM | CP256 0.708 µM | CP268 1.69 µM | CP305 1.69 µM | Dd2 2.24 µM | HB3 2 µM | JCK 15.8 µM | P94_40 1.12 µM | PC15 2.82 µM | SC27B 1 µM | TAB113 0.891 µM | TAB165 0.794 µM

Cc1ccc(/C=C2/C(=O)C3(C)CCC2C3(C)C)cc1 (stereo not drawn)
inactive: all assays above

CNC1C(O)C(OC2C(NC(=O)C(O)CN)CC(N)C(OC3OC(CN)C(O)C(O)C3O)C2O)OCC1(C)O (stereo not drawn)
inactive: all assays above

CCCC(=O)Nc1c(I)cc(I)c(C[C@H](CC)C(=O)O)c1I
inactive: all assays above

Cc1cc2nc3c(=O)[nH]c(=O)nc-3n(CC(O)C(O)C(O)COP(=O)(O)O)c2cc1C (stereo not drawn)
not listed: CP191
inactive: all other assays above

O=C(O)Cc1sc(-c2ccc(Cl)cc2)nc1-c1ccccc1
inactive: all assays above

CC1(C(=O)O)CCC2(C)CCC3(C)C(=CC(=O)C4C5(C)CCC(O)C(C)(C)C5CCC43C)C2C1 (stereo not drawn)
inactive: all assays above

C[C@@H](O)[C@@H]1C(=O)N2C(C(=O)O)=C([C@H]3CCCO3)S[C@H]12
inactive: all assays above

CC(CN1CC(=O)NC(=O)C1)N1CC(=O)NC(=O)C1 (stereo not drawn)
not listed: CP192
inactive: all other assays above

CO/N=C(/C(=O)N[C@@H]1C(=O)N2C(C(=O)O)=C(CSc3nnnn3C)CS[C@H]12)c1csc(N)n1
inactive: all assays above

CC(=O)C1(O)Cc2c(O)c3c(c(O)c2C(OC2CC(N)C(O)C(C)O2)C1)C(=O)c1c(O)cccc1C3=O (stereo not drawn)
active: 3D7 3.16 µM | C2A 8.91 µM | CP191 5.01 µM | CP192 10.7 µM | CP194 12 µM | CP237 2.82 µM | CP250 11.2 µM | CP256 10 µM | Dd2 4.47 µM | HB3 6.31 µM | JCK 12.6 µM | P94_40 5.01 µM | PC15 11.2 µM | PC49 6.31 µM | SC27B 4.47 µM | TAB113 6.31 µM | TAB165 4.47 µM

NCCCCC(N)C(=O)O (stereo not drawn)
inactive: all assays above

C[C@@H]1CCN(C(=O)[C@H](CCCNC(=N)N)NS(=O)(=O)c2cccc3c2NC[C@H](C)C3)[C@@H](C(=O)O)C1
not listed: CP315
inactive: all other assays above

Nc1nc(/C(=C/CC(=O)O)C(=O)NC2C(=O)N3C(C(=O)O)=CCSC23)cs1 (stereo not drawn)
not listed: HB3
inactive: all other assays above

C=C[C@@]1(C)C[C@H](OC(=O)CSC(C)(C)CNC(=O)[C@@H](N)C(C)C)[C@@]2(C)C(C)CC[C@@]3(CCC(=O)[C@@H]32)[C@H](C)[C@H]1O (stereo partly drawn)
active: 3D7 8.91 µM | C2A 5.01 µM | CP191 3.98 µM | CP192 3.38 µM | CP194 1.9 µM | CP237 1.41 µM | CP256 0.316 µM | CP268 3.01 µM | CP305 0.379 µM | CP315 2.69 µM | Dd2 0.282 µM | P94_40 1.58 µM | SC27B 5.62 µM | TAB113 5.62 µM | TAB165 4.47 µM

CC(=O)N1CC(O)CC1C(=O)O (stereo not drawn)
not listed: TAB113
inactive: all other assays above

COc1ccc2cc1Oc1cc3c(cc1OC)CC[N+](C)(C)C3Cc1ccc(cc1)Oc1c(OC)c(OC)cc3c1C(C2)[N+](C)(C)CC3 (stereo not drawn)
inactive: all assays above

O=C(O)c1ccc(N[C@@H]2OC[C@@H](O)[C@@H](O)[C@@H]2O)cc1
inactive: all assays above

CO/N=C(/C(=O)N[C@@H]1C(=O)N2C(C(=O)O)=C(CSc3cnns3)CS[C@H]12)c1csc(N)n1
inactive: all assays above

Nc1ncn(C2C[C@H](O)[C@@H](CO)O2)c(=O)n1 (stereo partly drawn)
inactive: all assays above

C=C1NC(=O)c2cc(CN(C)c3ccc(C(=O)N[C@@H](CCC(=O)O)C(=O)O)s3)ccc2N1
not listed: CP237
inactive: all other assays above

CC1(C)O[C@@H]2C[C@H]3[C@@H]4CCC5=CC(=O)C=C[C@]5(C)[C@H]4C(O)C[C@]3(C)[C@]2(C(=O)CO)O1 (stereo partly drawn)
not listed: CP237 | Dd2 | SC27B | TAB165 | CP315 | PC49
inactive: all other assays above

Clc1ccc(CS[C@@H](Cn2ccnc2)c2ccc(Cl)cc2Cl)cc1
active: 3D7 2.82 µM | CP191 3.55 µM | CP194 5.1 µM | CP237 1.78 µM | Dd2 4.47 µM | HB3 3.98 µM | P94_40 3.55 µM | PC15 3.55 µM | SC27B 2.82 µM | TAB165 0.708 µM

Cn1cc(C(=O)[C@@H]2CCc3[nH]cnc3C2)c2ccccc21
inactive: all assays above
